Sampled rows, rich in hits. Any-hit rate of the full collection: about 1.3%.
VLA-4 inh: inhibition in human VLA-4 binding assay, primary screen, VLA-4 allosteric modulator project, MLPCN library, flow cytometry, VLA-4 expressing cells; AID 2557, 2010; ligand binding flow cytometry; inhibition, % (about 7 µM as worked out from the volumes in the protocol); 330,000 compounds, 0.2% hits; in the data active = inhibition above about 50%
NTR1 agonist: agonists of human NTR1, primary screen, imaging, U2OS cells, beta-arrestin-GFP, high content; Neurotensin receptor type 1 (Homo sapiens), P30989; NTR1-U2OS beta-arrestin-GFP spot imaging, agonist mode; activation, % at 20 µM; 330,000 compounds, 0.17% hits;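 active = activation at or above 40% of the spot to cytoplasm intensity ratio, with at least 20 cells analyzed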;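 note: 0% = DMSO without peptide and 100% = 100 nM NTR1 peptide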
Beta2AR agonist: beta2AR agonists driving receptor internalization, primary screen, cell-based, FAP fluorogen, flow cytometry; Beta-2 adrenergic receptor (Homo sapiens), P07550; 340,000 compounds, 0.43% hits; Am2.2-beta2AR cells; response, % (test concentration not listed);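 active = response above a set limit, near 3 SD of response in nonfluorescent compounds, cut at about 42% in these data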
Target sequence (P07550 whole entry, looked up): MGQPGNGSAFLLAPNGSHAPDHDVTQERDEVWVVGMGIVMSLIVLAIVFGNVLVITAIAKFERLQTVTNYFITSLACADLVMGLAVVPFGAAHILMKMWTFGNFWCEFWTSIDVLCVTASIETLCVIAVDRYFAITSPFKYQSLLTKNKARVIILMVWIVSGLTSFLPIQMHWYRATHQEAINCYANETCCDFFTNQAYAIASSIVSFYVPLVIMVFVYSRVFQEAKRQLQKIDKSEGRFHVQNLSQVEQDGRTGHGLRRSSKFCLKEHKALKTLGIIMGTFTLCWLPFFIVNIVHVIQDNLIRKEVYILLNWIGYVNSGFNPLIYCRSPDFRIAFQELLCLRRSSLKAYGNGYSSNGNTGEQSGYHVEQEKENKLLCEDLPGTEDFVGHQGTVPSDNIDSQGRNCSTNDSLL
Bfl-1 A1 inh: caspase 3/7 activation in MEF A1-2A-BIM cells, primary screen, A1 inhibitor project, cell-based, luminescence, HTS; AID 2462, 2010; caspase activation, % (test concentration not listed); Caspase-Glo 3/7 luminescence, 3 h; percent of clofoctol response, vehicle zero; 330,000 compounds, 0.066% hits;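 active = over half of replicate activation scores above 10%, or exactly half above 10 with the replicate mean above 10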
GRK2 aptamer HTS: compounds blocking aptamer binding on GRK2 – biochemical, human GRK2, bead flow cytometry, HTS, primary screen. 330,000 compounds, 0.59% hits. inhibition of aptamer binding, % at 10 µM. FAM-aptamer displacement from GRK2;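 active = inhibition of aptamer binding above 40%, roughly 3 SD of noise, on plates passing a quality check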;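 note: median bead fluorescence of bound FAM aptamer so fluorescent compounds give negative values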
VLA-4 allo CP: retest of VLA-4 allosteric modulators, confirmation, cell-based, cherry-picked plates, U937, HUTS-21 LIBS antibody; shares compounds with VLA-4 inh; U937 cells, HUTS-21 LIBS mAb binding, flow cytometry; LDV ligand present at threefold Kd; inhibition, % at 6.7 µM; 1,300 compounds, 2% hits; in the data active = inhibition above about 40%;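 note: 0% = ligand without compound and 100% = no ligand background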
Starred values were filed as active, the others as inactive; . = no result given.

SMILES	VLA-4 inh	NTR1 agonist	Beta2AR agonist	Bfl-1 A1 inh	GRK2 aptamer HTS	VLA-4 allo CP
O=C(CSc1ccc2nnc(-c3cccnc3)n2n1)NCC1CCCO1 (stereo unspecified)	-20	0	2	.	0	2
CCOc1ccc(-c2nnc3ccc(SCC(=O)N4CCCCC4)nn23)cc1	18	0	-33	0	4	-1
CCOC(=O)c1c(NC(=O)COC)sc2c1CCCC2	2	0	0	0	2	.
N#Cc1c(-c2c(Cl)cccc2Cl)noc1/C=C/Nc1ccc(C(=O)O)cc1	42	0	-2	0	8	-2
CC1CN(C2CCCCC2)C(=S)N(c2ccccc2)C1=O (stereo unspecified)	.	.	-5	.	.	.
CCOc1cc(C(=O)N2CCC3(CC2)NCCc2[nH]cnc23)cc(OCC)c1OCC	16	0	-1	2	4	.
Cc1cc(C)cc(N(CC(=O)N2CCc3ccccc32)S(=O)(=O)c2c(C)noc2C)c1	17	0	11	0	2	-3
O=C(Nc1ccc(F)cc1)C1CCN(C(=O)c2ccc(F)cc2)CC1	3	-2	-1	0	1	0
COc1ccc(C(CCNCc2ccc(N(C)C)cc2)C(C)C)cc1 (stereo unspecified)	2	6	27	0	0	.
N=c1n(CCO)c2ccccc2n1CCOc1ccc(Cl)cc1Cl	54*	8	21	0	0	24
COc1cc(OC)c(/C=C2\C(=O)Nc3ccccc32)c(OC)c1	-9	5	.	1	0	.
CCC1CCCN1Cn1cnc2c([nH]c3ccc(OC)cc32)c1=O (stereo unspecified)	4	-1	-6	0	5	-13
C=CCNC(=S)NNC(=O)C(CCC(C)C)CC(C)O (stereo unspecified)	-14	-2	-4	0	0	.
Nc1nc(F)nc2c1ncn2[C@@H]1O[C@H](CO)[C@@H](O)[C@H]1O	6	-1	3	4	0	1
COc1cc(OC)cc(-c2sc3ccc(OC)cc3c2-c2ccc(OCCN3CCCCC3)cc2)c1	.	11	17	.	0	0
COc1cc(CCCN2C(=O)C(=O)NC[C@H]2Cc2cccc3ccccc23)cc(OC)c1OC	-8	2	-3	1	1	.
O=C(c1ccccc1)N1CCCc2ccccc21	13	-1	-3	-1	0	.
Cc1ccc(NC(=O)C2CCN(C(=O)c3ccc(F)cc3)CC2)nc1	1	0	-3	0	0	-2
CC(=O)NC(Cc1ccc(F)cc1)C(=O)NC1CCN(C(=O)Nc2ccc(F)cc2)CC1 (stereo unspecified)	10	-1	-18	-1	3	.
CC1CCCN(C(=O)c2ccc3c(c2)OCCO3)C1 (stereo unspecified)	50*	-2	0	2	0	-6
CCOc1ccc(NC(=O)C2CCN(S(=O)(=O)c3ccc4c(c3)C(C)(C)C(=O)N4C)CC2)cc1	-2	-2	3	1	21	1
CC(Oc1ccc(Br)cc1)C(=O)NCC1(N2CCCCC2)CCCCC1 (stereo unspecified)	-6	-1	2	2	0	.
Cn1c(SCC(=O)N/N=C/C=C/c2ccccc2[N+](=O)[O-])nc2ccccc21	19	0	-6	0	0	.
C=CC[n+]1c(C)csc1Nc1ccc(C)cc1	52*	0	-10	1	3	0
CC(C)C(=O)Nc1nnc(S(=O)(=O)N2CCCc3ccccc32)s1	51*	-1	6	0	0	3
SMILES	VLA-4 inh	NTR1 agonist	Beta2AR agonist	Bfl-1 A1 inh	GRK2 aptamer HTS	VLA-4 allo CP
CC(=O)Nc1ccc(NC(=O)CCCc2ccccc2)cc1	12	0	1	0	1	.
CC[C@@H]1C=C(C(=O)O)[C@H](c2ccc(OC)c(OC)c2)N1S(=O)(=O)c1ccc(C)cc1	28	1	-1	1	0	1
O=C(COC(=O)Cn1cnc2ccccc21)Nc1ccc(F)c(F)c1	-4	1	-6	-1	0	.
CCOc1ccc(CNC(=O)CCCC(=O)n2ncc3cc(C)ccc32)cc1	59*	9	-14	.	0	5
Cc1ccc(C(=O)c2cc([N+](=O)[O-])ccc2N2CC(C)OC(C)C2)cc1 (stereo unspecified)	-2	1	-1	0	0	-1
COCCn1c(Cc2ccccc2)nnc1SCc1ccc([N+](=O)[O-])cc1	41	-1	0	0	0	5
Cc1ccc(NC(=O)NCc2cccn2C)cc1C	-3	-2	4	-1	0	.
c1ccc(-c2ncnc3cc4n(c23)CCC4)cc1	61*	-1	0	-1	1	-1
O=C(COc1ccccc1)Nc1ccccc1C(=O)NCc1ccco1	58*	-2	5	-2	0	0
Cc1ccc(C(C(=O)NCCc2ccccc2)N(C(=O)c2csnn2)C2CC2)o1 (stereo unspecified)	54*	0	19	1	0	6
O=C(/C=C/Nc1ccc(F)cc1)c1ccc(Br)cc1	16	-2	-5	-4	4	.
Cc1ccc(CN2CCC(n3nccc3NC(=O)CCOc3ccccc3)CC2)cc1C	106*	0	7	-1	0	2
Cc1cc2c(cc1S(=O)(=O)C(C)CC(=O)NCc1ccco1)OCC(=O)N2 (stereo unspecified)	8	-1	3	0	2	.
Nc1ccc(S(N)(=O)=O)cc1	1	2	-11	2	0	.
CC(OC(=O)c1ccccc1O)C(=O)Nc1cccc(Cl)c1 (stereo unspecified)	6	6	9	-1	0	1
COc1cccc(OC)c1OCCCCc1c(C)n[nH]c1C	59*	0	6	0	2	3
CCOC(=O)c1c(NC(=O)COc2ncnc3sccc23)sc2c1CCC2	70*	4	5	0	2	8
CCCCN(Cc1cc2ccccc2[nH]c1=O)S(=O)(=O)c1ccc(C)cc1	42	8	-15	1	2	.
CC(C)(C)c1ccc(NS(=O)(=O)c2ccc(N)cc2)cc1	0	1	23	1	1	4

Screens deposited in PubChem BioAssay by several laboratories.
